# Experimental data: PubChem BioAssay
# Calls of active or inactive are those of the source.
# Assays:
# [1] = small molecules captured by biotinylated probe aFSTL3 – biochemical, small-molecule microarray, fluorescence 635/667, stem cell growth factor project, primary screen (AID 1064); conditions: higher = more signal;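 also: measures binding of the biotinylated anti-FSTL3 antibody to printed compounds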
# [2] = binders from COS7 lysate, DM2A8 probe, primary screen, torsin A project, cell lysate, small-molecule microarray, fluorescence 635/667 (AID 1065); conditions: higher = more signal, COS7 lysate expressing mutant human TOR1A
# [3] = small molecules captured by biotinylated probe aFGF2 – biochemical, small-molecule microarray, fluorescence 635/667, stem cell growth factor project, primary screen (AID 1067); conditions: higher = more signal;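 also: measures binding of biotinylated aFGF2 protein to printed compounds on slides; z-score merges feature fluorescence and signal-to-noise across triplicate slides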
# [4] = small molecules captured by biotinylated probe aFGF10 – biochemical, small-molecule microarray, fluorescence 635/667, stem cell growth factor project, primary screen (AID 1071); conditions: higher = more signal;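 also: score merges 667 nm spot intensity and signal to noise from triplicate slides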
# [5] = target: Neurogenic locus notch homolog protein 2 (Homo sapiens) (UniProt Q04721); assay: small molecules binding Notch2 protein – biochemical, small-molecule microarray, 635 nm fluorescence, stem cell growth factors, primary screen (AID 1073); conditions: higher = more signal
# [6] = target: Pro-neuregulin-1, membrane-bound isoform (Homo sapiens) (UniProt Q02297); assay: small molecules binding neuregulin-1 protein – biochemical, small-molecule microarray, fluorescence 635/667, psychiatric disease protein project, primary screen (AID 1075); conditions: NRG1 binding, 635 nm fluorescence, higher = more signal;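 also: score combines 667 nm spot fluorescence with signal to noise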
# [7] = test system: Neuregulin-1 EGF-like domain; assay: small molecules binding NRG1 EGF domain – biochemical, small-molecule microarray, 635 nm fluorescence, primary screen (AID 1081); conditions: higher = more signal;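 also: binding of the protein to compounds printed on small-molecule microarray slides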
# [8] = FRG1 expression reporter modulators in myotubes – cell-based, C2C12 myotubes, firefly/Renilla luciferase, luminescence, FRG1 inhibition for FSHD, primary screen (AID 1084); conditions: FRG1 promoter luciferase, higher = more signal, called active from +8 up or from −8 down
# [9] = small molecules captured by biotinylated probe aFST – biochemical, small-molecule microarray, fluorescence 635/667, stem cell growth factor project, primary screen (AID 1086); conditions: higher = more signal;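 also: score merges 667 nm fluorescence with signal-to-noise of each printed compound spot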
# [10] = binders of probe aHhip on microarray, primary screen, stem cell growth factor project, biochemical, small-molecule microarray, fluorescence 635/667 (AID 1087); conditions: higher = more signal;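 also: score merges spot fluorescence at 667nm with spot signal to noise ratio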
# [11] = test system: PRMT1 (protein arginine N-methyltransferase 1); assay: small molecules binding arginine methyltransferase PRMT1 – biochemical, small-molecule microarray, 635 nm fluorescence, primary screen (AID 1088); conditions: higher = more signal;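 also: binding of Prmt1 protein to compounds spotted on small-molecule microarray slides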
# [12] = growth effects on S. cerevisiae YJM789 – YJM789 clinical isolate, OD600, 24 h, basal, primary screen (AID 1089); conditions: higher = more signal, called active from +8 up or from −8 down;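 also: growth of clinical yeast isolate S. cerevisiae YJM 789 seeded 1000 cells per well; test concentration not given here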
# [13] = S. pombe growth modifiers, basal conditions – strain 972, OD600, 24 h, no modulator, primary screen (AID 1090);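 also: basal condition with compound alone and no growth modifier present; test concentration not given here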; conditions: S. pombe 972 growth, higher = more signal, called active from +8 up or from −8 down
# [14] = budding yeast growth modifiers under rapamycin – strain BY4716, OD600, 96 h, primary screen (AID 1091); also: test concentration not given here; conditions: S. cerevisiae BY4716 + rapamycin, higher = more signal, called active from +8 up or from −8 down
# [15] = target: Torsin-1A-interacting protein 2 (Homo sapiens) (UniProt Q8NFQ8); assay: small molecules binding lysate-expressed LULL1 – cell lysate, human LULL1 lysate, 635/667 nm fluorescence, primary screen (AID 1092); conditions: small-molecule microarray, hLULL1 lysate binding, 635 nm fluorescence; higher = more signal;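 also: probe is lysate of COS7 cells overexpressing human LULL1; score merges per-feature 667 nm fluorescence with signal-to-noise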
# [16] = optical density change of DRC41 E. coli – strain DRC41, OD650, 24 h, E. coli filamentation project, primary screen (AID 1093);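 also: MC1000 strain lacking acrAB efflux and sulA so SOS filamentation is blocked; test concentration not given here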; conditions: E. coli DRC41 growth, higher = more signal, called active from +8 up or from −8 down
# [17] = probe aLefty2 binding to arrayed compounds – biochemical, biotinylated probe, 635/667 nm fluorescence, primary screen (AID 1094); conditions: small-molecule microarray, higher = more signal;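 also: score merges spot fluorescence near 667 nm with spot signal-to-noise ratio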
# [18] = test system: Noggin (protein binding on small-molecule microarray); assay: small molecules binding Noggin protein – biochemical, 635/667 nm fluorescence, primary screen (AID 1095); conditions: 635 nm fluorescence, higher = more signal;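 also: score merges 667 nm feature fluorescence with signal to noise over triplicate slides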
# [19] = target: Neurogenic locus notch homolog protein 3 (Homo sapiens) (UniProt Q9UM47); assay: small molecules binding NOTCH3 protein – biochemical, 635/667 nm fluorescence, primary screen (AID 1096); conditions: small-molecule microarray, 635 nm fluorescence, higher = more signal
# [20] = probe aEGFR binding to arrayed compounds – biochemical, biotinylated probe, 635/667 nm fluorescence, primary screen (AID 1097); conditions: small-molecule microarray, higher = more signal;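 also: probe is a biotinylated anti-EGFR antibody binding compounds printed on slides; score combines fluorescence near 667 nm and signal to noise of each spot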
# Chain of Torsin-1A-interacting protein 2 (Homo sapiens) (Q8NFQ8 whole entry, looked up): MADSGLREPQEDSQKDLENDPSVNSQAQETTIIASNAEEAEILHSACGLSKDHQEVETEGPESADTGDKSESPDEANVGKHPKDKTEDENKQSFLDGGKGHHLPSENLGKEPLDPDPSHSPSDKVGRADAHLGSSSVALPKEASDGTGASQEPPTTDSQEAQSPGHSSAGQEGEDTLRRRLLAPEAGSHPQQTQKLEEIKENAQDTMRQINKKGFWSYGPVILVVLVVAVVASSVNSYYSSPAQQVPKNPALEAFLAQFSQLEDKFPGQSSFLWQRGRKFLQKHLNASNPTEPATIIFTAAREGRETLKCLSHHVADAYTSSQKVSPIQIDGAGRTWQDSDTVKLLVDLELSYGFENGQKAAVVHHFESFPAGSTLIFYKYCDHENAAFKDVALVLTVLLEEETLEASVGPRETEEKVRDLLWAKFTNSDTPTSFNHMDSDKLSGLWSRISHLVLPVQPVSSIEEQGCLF
# Chain of Pro-neuregulin-1, membrane-bound isoform (Homo sapiens) (Q02297 whole entry, looked up, the tested form may be a part, canonical isoform): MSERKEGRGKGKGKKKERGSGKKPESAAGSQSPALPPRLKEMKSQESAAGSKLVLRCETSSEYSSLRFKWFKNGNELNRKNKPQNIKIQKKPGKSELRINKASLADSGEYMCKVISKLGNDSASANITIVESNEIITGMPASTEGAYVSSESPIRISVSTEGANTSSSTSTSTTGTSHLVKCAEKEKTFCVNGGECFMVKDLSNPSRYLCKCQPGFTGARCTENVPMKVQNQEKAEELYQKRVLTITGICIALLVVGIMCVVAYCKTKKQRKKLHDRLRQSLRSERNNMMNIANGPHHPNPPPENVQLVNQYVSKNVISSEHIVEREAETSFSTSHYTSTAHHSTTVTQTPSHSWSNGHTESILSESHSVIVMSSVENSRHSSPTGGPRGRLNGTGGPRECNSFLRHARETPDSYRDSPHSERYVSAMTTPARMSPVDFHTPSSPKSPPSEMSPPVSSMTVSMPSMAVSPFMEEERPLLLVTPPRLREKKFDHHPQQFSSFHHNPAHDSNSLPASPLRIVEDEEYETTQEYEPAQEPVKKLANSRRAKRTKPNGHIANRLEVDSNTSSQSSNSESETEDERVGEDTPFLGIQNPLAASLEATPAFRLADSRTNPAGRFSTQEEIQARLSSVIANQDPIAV
# Chain of Neurogenic locus notch homolog protein 2 (Homo sapiens) (Q04721 whole entry, looked up, canonical isoform): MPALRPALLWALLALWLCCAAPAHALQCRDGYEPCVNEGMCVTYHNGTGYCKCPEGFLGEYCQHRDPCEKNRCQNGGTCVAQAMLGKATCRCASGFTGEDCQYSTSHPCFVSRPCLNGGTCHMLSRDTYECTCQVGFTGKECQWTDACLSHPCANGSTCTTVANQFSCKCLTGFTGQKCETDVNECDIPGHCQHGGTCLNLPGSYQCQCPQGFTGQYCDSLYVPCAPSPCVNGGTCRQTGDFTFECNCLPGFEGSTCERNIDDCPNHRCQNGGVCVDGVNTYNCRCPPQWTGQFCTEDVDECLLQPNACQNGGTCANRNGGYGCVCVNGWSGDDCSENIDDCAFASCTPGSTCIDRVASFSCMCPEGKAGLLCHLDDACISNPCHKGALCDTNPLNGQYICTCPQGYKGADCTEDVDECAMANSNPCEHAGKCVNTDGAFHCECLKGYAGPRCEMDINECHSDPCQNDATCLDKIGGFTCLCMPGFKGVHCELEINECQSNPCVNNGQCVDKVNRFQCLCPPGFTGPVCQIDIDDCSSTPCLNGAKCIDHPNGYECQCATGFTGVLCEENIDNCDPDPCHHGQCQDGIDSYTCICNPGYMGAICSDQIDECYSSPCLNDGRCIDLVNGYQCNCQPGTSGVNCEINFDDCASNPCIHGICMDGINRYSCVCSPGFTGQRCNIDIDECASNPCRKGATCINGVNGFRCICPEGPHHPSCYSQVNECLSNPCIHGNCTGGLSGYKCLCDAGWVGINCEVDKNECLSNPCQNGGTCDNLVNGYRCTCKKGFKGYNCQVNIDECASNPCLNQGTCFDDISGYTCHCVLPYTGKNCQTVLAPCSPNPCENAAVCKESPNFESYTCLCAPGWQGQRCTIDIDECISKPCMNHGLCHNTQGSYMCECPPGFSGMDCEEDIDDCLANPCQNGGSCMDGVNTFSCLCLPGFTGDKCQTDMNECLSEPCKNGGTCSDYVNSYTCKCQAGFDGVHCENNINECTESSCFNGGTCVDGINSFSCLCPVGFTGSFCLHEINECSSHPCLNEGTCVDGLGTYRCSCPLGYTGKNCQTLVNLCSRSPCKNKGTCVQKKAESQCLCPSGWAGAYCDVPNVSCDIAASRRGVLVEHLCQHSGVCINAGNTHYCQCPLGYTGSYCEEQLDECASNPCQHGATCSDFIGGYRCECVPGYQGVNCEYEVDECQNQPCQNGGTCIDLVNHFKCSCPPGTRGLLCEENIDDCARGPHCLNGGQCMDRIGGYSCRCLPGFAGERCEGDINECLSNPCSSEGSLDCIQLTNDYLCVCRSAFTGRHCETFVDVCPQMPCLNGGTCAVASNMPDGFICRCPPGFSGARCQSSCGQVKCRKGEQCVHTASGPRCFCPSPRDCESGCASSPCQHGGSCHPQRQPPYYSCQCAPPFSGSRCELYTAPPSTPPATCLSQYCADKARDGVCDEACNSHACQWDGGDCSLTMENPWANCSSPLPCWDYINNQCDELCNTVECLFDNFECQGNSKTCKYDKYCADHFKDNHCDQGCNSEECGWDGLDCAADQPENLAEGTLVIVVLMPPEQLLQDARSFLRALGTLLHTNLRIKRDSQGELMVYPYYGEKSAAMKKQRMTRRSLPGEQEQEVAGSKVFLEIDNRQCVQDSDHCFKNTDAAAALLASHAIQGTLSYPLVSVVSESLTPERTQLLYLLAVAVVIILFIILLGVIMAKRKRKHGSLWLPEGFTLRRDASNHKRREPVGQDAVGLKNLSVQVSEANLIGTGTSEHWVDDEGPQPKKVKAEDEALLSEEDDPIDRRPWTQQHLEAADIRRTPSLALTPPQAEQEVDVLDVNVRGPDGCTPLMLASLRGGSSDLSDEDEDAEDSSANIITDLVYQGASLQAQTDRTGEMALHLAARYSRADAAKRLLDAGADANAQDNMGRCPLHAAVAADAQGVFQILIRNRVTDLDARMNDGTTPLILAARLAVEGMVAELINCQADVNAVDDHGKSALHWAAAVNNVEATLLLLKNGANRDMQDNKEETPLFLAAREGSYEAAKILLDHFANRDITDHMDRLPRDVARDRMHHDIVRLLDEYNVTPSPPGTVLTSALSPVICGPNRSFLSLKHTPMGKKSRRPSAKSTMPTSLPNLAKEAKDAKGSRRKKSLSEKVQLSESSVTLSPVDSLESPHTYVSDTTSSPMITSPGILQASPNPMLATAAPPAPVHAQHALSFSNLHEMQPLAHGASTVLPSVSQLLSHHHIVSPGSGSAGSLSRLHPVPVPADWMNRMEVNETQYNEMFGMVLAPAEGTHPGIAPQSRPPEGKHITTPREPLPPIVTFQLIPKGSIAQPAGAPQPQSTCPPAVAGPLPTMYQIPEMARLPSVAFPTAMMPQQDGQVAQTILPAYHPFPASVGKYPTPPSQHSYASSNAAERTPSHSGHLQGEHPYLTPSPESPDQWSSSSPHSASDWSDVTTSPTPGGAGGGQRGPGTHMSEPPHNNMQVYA
Structure (SMILES),composite z-score [1],composite z-score [2],composite z-score [3],composite z-score [4],composite z-score [5],composite z-score [6],composite z-score [7],z-score [8],composite z-score [9],composite z-score [10],composite z-score [11],z-score [12],z-score [13],z-score [14],composite z-score [15],z-score [16],composite z-score [17],composite z-score [18],composite z-score [19],composite z-score [20]
C=C(CCCC)C(=O)CC[C@H](OC(=O)c1ccccc1-c1ccccc1C(=O)O)c1ccc(OCCO)cc1,-0.441,1.06,-0.0876,0.315,-0.181,1.13,1.19,-0.62 (inactive),0.393,-0.236,0.636,-0.338 (inactive),-1.48 (inactive),-1.88 (inactive),1.65,0.836 (inactive),-0.0563,1.43,0.171,-0.0197
O=C(NCCN1CCOCC1)[C@@H]1c2ccccc2C(=O)N(Cc2ccccc2C(F)(F)F)[C@H]1c1ccc(CO)cc1,-1.15,-0.438,-0.319,-0.613,-1.2,0.875,-0.755,-1.79 (inactive),0.48,-0.504,1.56,-0.451 (inactive),-0.539 (inactive),-0.705 (inactive),1.81,0.75 (inactive),-0.525,-0.982,-0.842,-0.403
COCCOC(=O)N1C(=O)[C@@]2(c3ccccc31)[C@H](c1ccc(O)cc1)N1[C@H](c3ccccc3)[C@H](c3ccccc3)OC(=O)[C@H]1[C@@H]2C(=O)N1CCCCCCC1,3.84,1.88,0.949,0.802,1.07,2.5,1.29,-3.25 (inactive),3.5,3.27,1.55,-0.322 (inactive),0.621 (inactive),0.929 (inactive),3.9,0.178 (inactive),1.76,1.98,1.02,1.26
CCOC(=O)C[C@H]1[C@H](OC(=O)Cc2ccc3c(c2)OCO3)[C@@H](NC(=O)Cc2ccc(OC)cc2)c2cc(OCCCO)ccc2N1C(=O)Cc1ccc(OC)cc1,-0.199,0.225,-0.128,0.209,0.121,0.007,0.501,-3.1 (inactive),0.255,0.132,0.433,-0.449 (inactive),0.531 (inactive),-0.495 (inactive),1.3,0.503 (inactive),-0.0616,-0.102,0.194,-0.157
O=C(NC1CC1)[C@@H]1c2ccccc2C(=O)N(Cc2cc(C(F)(F)F)cc(C(F)(F)F)c2)[C@H]1c1ccc(CO)cc1,-0.758,0.332,-0.223,0.0757,-0.134,1.4,1.36,0.102 (inactive),-0.131,-0.863,1.43,-0.523 (inactive),-1.38 (inactive),-0.108 (inactive),2.92,-0.275 (inactive),-0.508,0.76,0.491,-0.399
O=C1C2C=CC(C(O)c3cccs3)N(Nc3ccc([N+](=O)[O-])cc3)C2C(=O)N1c1ccccc1 (stereo not given),0.102,-0.0628,0.0543,0.362,1.19,1.67,1.23,1.05 (inactive),0.611,0.154,0.32,-0.198 (inactive),1.14 (inactive),1.88 (inactive),2.98,-0.0849 (inactive),-0.0636,-0.13,0.788,-0.0947
C=CCOC(=O)[C@@H]1[C@H]2C(=O)O[C@H](c3ccccc3)[C@H](c3ccccc3)N2[C@H](c2ccc(OCCOC(=O)[C@H]3C[C@H]4C(=O)NCC(=O)N4[C@H]3c3cccc(OCCO)c3)cc2)[C@@]12C(=O)Nc1ccc(I)cc12,-0.0708,0.727,-0.0383,-0.0265,0.593,1.16,1.23,0.779 (inactive),0.275,-0.0296,1.54,0.787 (inactive),1.44 (inactive),3.6 (inactive),2.7,0.002 (inactive),-0.0809,0.963,1.1,0.0712
CCOC(=O)C1=CC[C@@H](c2ccccc2)N(S(=O)(=O)c2ccc(C)cc2)[C@H]1c1ccccc1I,-0.312,0.215,0.162,0.571,1.48,1.05,1.12,-2.08 (inactive),1.92,0.0662,0.98,-0.323 (inactive),0.666 (inactive),0.607 (inactive),2.63,-0.162 (inactive),0.52,0.22,1.06,0.0321
COc1ccc(CCNC(=O)[C@@H]2c3ccccc3C(=O)N(Cc3ccccc3OC)[C@H]2c2ccc(CO)cc2)cc1,-0.26,0.678,0.0021,0.131,1.03,1.29,1.31,-2.5 (inactive),0.428,-0.266,1.53,-1.23 (inactive),0.294 (inactive),-0.323 (inactive),2.62,-0.1 (inactive),-0.172,0.0564,0.852,-0.105
CN(C)CCCC[C@@H]1NC(=O)[C@H]2C[C@@H](C(=O)O)[C@@H](c3ccc(O)cc3)N2C1=O,3.22,2.34,0.653,1.04,1.64,2.84,1.38,2.42 (inactive),3.29,1.38,1.54,-0.116 (inactive),-1.99 (inactive),0.193 (inactive),4.23,2.11 (inactive),1.55,2.16,1.02,1.33
CC1CC/C=C\[C@H]2OC34C=CCN(c5ccc(Cl)cc5)C(=O)[C@H]3N(CCCCCCO)C(=O)[C@]4(C)C2C(=O)O1 (stereo not given in full),-0.147,-0.965,-0.176,-0.219,-0.705,0.639,1.52,0.975 (inactive),-0.56,-0.204,-0.106,-0.0412 (inactive),-0.884 (inactive),0.187 (inactive),0.995,0.206 (inactive),-0.233,-0.914,-0.277,-0.314
CC(C)NC(=O)[C@@H]1c2ccccc2C(=O)N(Cc2ccc(OC(F)(F)F)cc2)[C@H]1c1ccc(CO)cc1,0.33,-0.0722,0.242,0.625,1.05,0.765,1,-1.05 (inactive),1.35,2.21,1.54,0.0263 (inactive),-1.24 (inactive),-1.51 (inactive),2.67,-1.48 (inactive),0.734,0.756,1.11,0.587
COc1ccc(C(=O)Nc2ccc3c(c2)[C@@]2(O[C@H](CCO)[C@@H]([Si](C)(C)c4ccc(OC)cc4)[C@@H]2C)C(=O)N3Cc2ccccc2)cc1,-0.122,0.143,-0.0333,-0.0652,0.562,0.929,1.07,-3.68 (inactive),0.154,0.2,1.28,-0.0565 (inactive),-4.96 (inactive),2.7 (inactive),1.94,0.629 (inactive),-0.0124,1.32,0.742,-0.0828
C=CCNC(=O)[C@H]1[C@@H]2C(=O)O[C@@H](c3ccccc3)[C@@H](c3ccccc3)N2[C@@H](c2ccc(OCCO)cc2)[C@]12C(=O)Nc1ccc(C#CC3(O)CCCCCC3)cc12,0.604,0.648,-0.0065,1.1,1.54,1.43,1.1,-0.486 (inactive),0.229,0.306,1.53,2.3 (inactive),1.42 (inactive),5.09 (inactive),2.11,1.61 (inactive),0.323,1.4,1.08,0.0432
COC(=O)C[C@H]1O[C@@]2(C[C@@H]1[Si](C)(C)C)C(=O)N(C)c1ccccc12,-0.469,0.105,-0.129,0.487,0.833,0.22,0.672,-0.933 (inactive),0.607,-0.0645,0.447,-2.53 (inactive),-2.4 (inactive),-1.5 (inactive),1.2,1.62 (inactive),-0.15,0.297,0.764,0.0747
O=C1C[C@]2(c3ccc([N+](=O)[O-])cc3)C(=O)N(C3CC3)c3cc(CO)ccc3[C@H]2N1C1CCCCC1,-0.351,-0.124,-0.164,0.097,-0.0343,-0.123,-0.0608,0.413 (inactive),-0.0927,-0.236,0.788,0.0359 (inactive),0.389 (inactive),-1.04 (inactive),1.2,0.221 (inactive),-0.171,-0.533,-0.105,-0.0656
C=CCC(OC(C)=O)[C@@H]1[C@@H](N(Cc2cccc3ccccc23)C(=O)Cc2ccc(OC)cc2)c2cc(OCCCO)ccc2N1C(=O)Cc1ccc2ccccc2c1 (stereo not given in full),-0.289,-0.176,-0.14,0.184,-0.529,0.906,-0.29,-1.77 (inactive),0.165,-0.364,0.402,-0.0978 (inactive),0.374 (inactive),-1.51 (inactive),0.574,-0.079 (inactive),-0.0911,0.656,-0.87,-0.0828
COCCOC(=O)N1C(=O)[C@@]2(c3cc(C#Cc4ccc(OC)cc4)ccc31)[C@H](c1ccc(OCCO)cc1)N1[C@H](c3ccccc3)[C@H](c3ccccc3)OC(=O)[C@H]1[C@@H]2C(=O)NC[C@H](O)c1ccccc1,1.48,0.628,0.005,0.703,1.15,0.455,1.2,0.848 (inactive),0.919,0.28,1.5,3.3 (inactive),2.29 (inactive),7.99 (inactive),2.31,0.0136 (inactive),0.3,0.729,1.1,0.259
COC(=O)[C@@]1(Cc2ccccc2)[C@H]2c3cc(C(=O)N(C)C)n(Cc4ccc(S(C)(=O)=O)cc4)c3C[C@H]2CN1C(=O)c1ccccc1,0.442,0.198,0.431,0.443,1.48,2.03,1.22,2.39 (inactive),0.744,-0.118,-0.541,0.407 (inactive),0.279 (inactive),0.654 (inactive),3.51,-1.59 (inactive),0.384,-0.415,1.11,0.211
